Compound activity from PubChem.
Mito fusion yeast – mitochondrial division inhibition or fusion activation. S. cerevisiae fusion-defective mutant growth rescue, CellTiterGlo 48 h. Potency, µM (top dose mostly 46.1 µM), inactives show top-dose growth rescue (activation), usual class: activators. 0.23% of 320,000 active. AID 485298; also: % of control where 0% means no effect; nearly all actives have a fitted effect of over 45% in size
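Read-out: ATP-based luminescence (CellTiterGlo, 10 min ambient) reporting growth of fusion-defective ts yeast after 48 hours at 37C on glycerol/ethanol YPEG medium in the presence of compound.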
A549 viability – kills or reduces viability of A549 cells in Nrf2 counter-screen. Potency, µM (doses to about 46 µM), for inactives: at the highest dose activity change, negative = cytotoxicity, hits mostly inhibitors. A549 ARE-Fluc cells, CellTiter-Fluor viability, 18-24 h. AID 504648. 0.16% of 390,000 active; also: % is scaled to controls: 0 for no effect and ±100 for the full control effect
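A549 ARE-Fluc cells in 5% FBS OPTI-MEM, 5000 cells/well, rested 2 h then exposed to compounds in concentration-response for 18-24 h at 37 °C. Viability by CellTiter-Fluor fluorescence (Ex 405/Em 525) after 30 min; luciferase luminescence (BugLite, 15 min, RT) read afterwards.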
TrxR1 inh – rat TrxR1 inhibition; O89049; Potency, µM (highest dose often 114 µM), for inactives: at the top dose activity change, negative = inhibition, hits mostly inhibitors; recombinant rTrxR1, NADPH fluorescence consumption, selenite substrate; 1% of 390,000 active; also: % is scaled to controls: 0 for no effect and ±100 for the full control effect; nearly all actives have a fitted effect of over 65% in size
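Rat TrxR1 (90 nM in the dispensed reagent) was pre-reduced with 400 uM NADPH for 5 min at room temperature, then incubated with compound for 15 min. After 400 uM selenite was added, NADPH fluorescence (Ex 340/Em 450 nm) was followed for 8 min.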
IDH1 R132H inh – human IDH1 R132H inhibition. O75874. IDH1-R132H enzyme, NADPH consumption, diaphorase/resazurin fluorescence. Potency, µM (highest dose often 76.6 µM), for the others: at the top dose activity change, negative = inhibition, hits mostly inhibitors. 0.093% of 390,000 active; also: % is scaled to controls: 0 for no effect and ±100 for the full control effect; nearly all actives have a fitted effect of over 65% in size
Target sequence (O75874 whole entry R132H, stated change not applied): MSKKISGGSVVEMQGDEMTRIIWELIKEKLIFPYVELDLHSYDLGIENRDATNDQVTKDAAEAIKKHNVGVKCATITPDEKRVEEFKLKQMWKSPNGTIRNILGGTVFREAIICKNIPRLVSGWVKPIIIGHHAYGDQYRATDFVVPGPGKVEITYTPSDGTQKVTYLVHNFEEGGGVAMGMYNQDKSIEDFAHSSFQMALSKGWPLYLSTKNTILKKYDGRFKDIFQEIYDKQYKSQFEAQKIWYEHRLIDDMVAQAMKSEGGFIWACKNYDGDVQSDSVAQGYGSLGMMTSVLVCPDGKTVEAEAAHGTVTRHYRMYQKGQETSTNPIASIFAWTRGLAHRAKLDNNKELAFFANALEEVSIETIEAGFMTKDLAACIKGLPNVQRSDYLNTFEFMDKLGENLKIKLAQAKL
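IDH1-R132H (0.5 ug/mL dispensed) in pH 7.5 Tris buffer was preincubated 30 min with compound, then given a substrate mix of 0.016 mM NADPH and 2 mM alpha-KG for 80 min at room temperature; remaining NADPH was read by diaphorase/resazurin fluorescence.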
Nrf2 block – inhibitors of Nrf2 signaling. A549 ARE-Fluc reporter, luciferase luminescence, 18-24 h. Potency, µM (titrated, usually from 46 µM), inactives show at the highest dose activity change, negative = inhibition, hits mostly inhibitors. 2.1% of 360,000 active; also: % is scaled to controls: 0 for no effect and ±100 for the full control effect; nearly all actives have a fitted effect of over 60% in size
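A549 ARE_Fluc cells, 5000/well, 5% FBS OPTI-MEM; compounds in dose-response, 18-24 h at 37 °C/5% CO2; CellTiter-Fluor viability read (Ex 405/Em 525), then BugLite luciferase luminescence = Nrf2 activity.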
TrxR1 substrate – is turned over as a substrate by rat TrxR1 | purified TrxR1 substrate turnover, NADPH consumption readout | Potency, µM (highest dose often 114 µM), without a hit: top-dose activity change, negative = substrate turnover | O89049 | 0.01% of 390,000 active; also: % is scaled to controls: 0 for no effect and ±100 for the full control effect; nearly all actives have a fitted effect of over 50% in size
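Rat TrxR1, dispensed at 90 nM, was prereduced with 400 uM NADPH (final) for 5 min at ~22 deg C, then incubated with compound 15 min before 400 uM selenite. A first-read NADPH fluorescence drop versus no-compound background flagged substrates.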
Starred values were filed as active, the others as inactive; ? = inconclusive; . = no result shown; ! = not confirmed by another sample; [ ] = dose if it differs, or a comment. Sampled rows, rich in hits. Any-hit rate of the full collection: about 3.1%. Calls follow the shape of the dose curve; as a rule, active = well fitted curve in the direction sought with a large enough effect; inconclusive = small, poorly fitted or top-dose-only effect, or another doubt; inactive = no such curve, though single readings can be large; an effect the other way counts as inactive or inconclusive. Potency is read from the fitted curve at half-maximal effect.

SMILES | Mito fusion yeast | A549 viability | TrxR1 inh | IDH1 R132H inh | Nrf2 block | TrxR1 substrate
Nc1nc(-c2ccc(F)cc2)cc(C(F)(F)F)n1 | 0% | 8% | 31% | 3% | 8% | 22%
O=C(Nc1nc2c(s1)CCCC2)c1ccc(S(=O)(=O)N2CCCc3ccccc32)cc1 | 14% | -18% | -7% | 2% | 18µM* | -6%
CN(C)c1ccc(-c2noc(C3CCN(S(=O)(=O)c4cccc(Cl)c4)CC3)n2)cc1 | -1% | -9% | 54% | -3% | . | 45%
Cn1cc(/C=C/c2ccc3ccccc3n2)c2ccccc21 | . | . | -13% | . | . | 0%
CCN(CC)C(=O)c1nn(-c2ccc(OC)cc2)c(=O)c2c(N)scc12 | . | -5% | . | . | -7% | .
CC(=O)c1cccc(NC(=O)COc2ccccc2C(=O)Nc2ccccc2)c1 | . | . | ? | . | . | 1%
CCOC(=O)c1c(-c2ccc(C)o2)csc1NC(=O)CN1CCC(C(N)=O)CC1 | -2% | -2% | -48% | 16% | -2% | 8%
C/C(=N\Nc1nc2ccccc2nc1C)c1ccccc1O | -4% | -14% | 8% | 2% | 0% | 1%
CC(C)CCNC(=O)c1cnn2c(C(F)(F)F)cc(-c3ccco3)nc12 | 1% | 10% | 7.1µM* | 7% | . | 12%
COc1ccc2[nH]c3c(c2c1)CCN1C(=O)C(CC(=O)NCc2ccco2)C[C@H](C(=O)N2CCCCC2)[C@@]31CCc1ccccc1 (stereo partly drawn) | . | -26% | 11% | -4% | 23µM* | -6%
CC1=C(C(=O)Nc2ccccc2)C(c2ccc[nH]2)n2ncnc2N1 (stereo not drawn) | -5% | -4% | 40µM*! | . | . | -3%[57.1 µM]
O=C(NC(=S)Nc1ccccn1)c1ccccc1 | 35µM* | -7% | 7%[57.1 µM] | -10% | ? | 13%[57.1 µM]
CCN(CC)CCNc1cccc2sc3ccccc3c(=O)c12 | . | . | . | 5% | . | .
CCCCNC(=O)c1cccc(-n2c(C)nc3cccnc32)c1 | . | 0% | 20% | 0% | -2% | 8%
Cc1ccc(S(=O)(=O)N(C)CCCC(=O)Nc2ccncc2)cc1 | -1% | -6% | 1% | -10% | 9.2µM* | -4%
O=[N+]([O-])c1ccc(/C=N/Nc2nc(N3CCCC3)nc(N3CCCC3)n2)o1 | -2% | ? | -59%[57.1 µM] | 4% | 23µM* | 10%
COc1ccc(C2Nc3ccccc3C(=O)N2Cc2ccccc2C(F)(F)F)cc1COc1ccc(NC(C)=O)cc1 (stereo not drawn) | . | 0% | . | . | -4% | .
Cc1ccccc1NC(=S)N1CCN(Cc2ccc3c(c2)OCO3)CC1 | 1% | -1% | 5% | -4% | -15% | 4%[57.1 µM]
COc1cc2oc3ccc(C#Cc4ccc(N)cc4)cc3c(=O)c2cc1OC | . | -12% | 2% | 2% | 15µM* | 4%
Cn1c2cc(S(C)(=O)=O)sc2c2cnn(Cc3ccccc3F)c(=O)c21 | . | -4% | . | . | -2% | .
COc1ccc(CNC(=O)C2CCC(CNS(=O)(=O)c3ccc4c(c3)CCCC(=O)N4)CC2)cc1 (stereo not drawn) | . | ? | 6%[57.1 µM] | -2% | 0% | 1%[57.1 µM]
Cc1cc(C)c2oc(-c3ccc(C)c(NC(=O)/C=C/c4ccco4)c3)nc2c1 | . | -4% | 3.2µM* | -6% | 23% | 13%[11.4 µM]
COc1ccc(C(C)=O)cc1COC(=O)c1ccc(S(=O)(=O)N(C)C)cc1 | -4% | -1% | 45µM* | 4% | 10% | 5%
Cc1c(-c2nc(N)nc(Nc3ccccc3)n2)oc2ccccc12 | 14µM* | -10% | 2%[57.1 µM] | 3% | 27% | 9%[57.1 µM]
COc1ccc(OC)c(-c2csc(NC(=O)Cn3[nH]c(=O)c4ccccc4c3=O)n2)c1 | 9% | -17% | 23% | 6% | 10µM* | 7%
